MCF10A rerep: inducers of DNA re-replication in MCF 10A breast cells; MCF 10A DNA re-replication, Hoechst nuclear intensity, 48 h; Potency, µM (series often up to 46.1 µM), without a hit: at the highest dose activity, positive = re-replication, most hits filed as activators; 350,000 tested, 2.9% active; further: potency means the concentration at half of the fitted maximal effect; % of control where 0% means no effect; nearly all actives have a fitted effect of over 50% in size
KB-V1 MDR tox: KB-V1 MDR subline cytotoxicity. Potency, µM (doses to about 46.1 µM), most hits filed as cytotoxic. AID 1347076. 400,000 tested, 3.4% active. KB-V1 MDR cells viability, CellTiter-Glo, 72 h; further: potency means the concentration at half of the fitted maximal effect; on the % scale 0 is the no-effect control and ±100 the full control effect; nearly all actives have a fitted effect of over 60% in size
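Readout: CellTiter-Glo luminescence, 10 min after addition. Cells: KB-V1 MDR subline, 72 h at 37 degrees C with compound. Analysis: corrected, normalized data fitted to concentration-effect curves.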
IL-1B inflam inh: inhibitors of inflammasome signaling (IL-1 beta secretion). THP-1 LPS/ATP IL-1B secretion, AlphaLISA, 16 h; hits give low values. activity change, % at 57.5 µM. 360,000 tested, 4.7% active. AID 743279; in the data active means activity change below about -50%; inconclusive means mostly about -30% to -49%; further: on the % scale 0 is the no-effect control and ±100 the full control effect
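Secreted IL-1B measured by AlphaLISA bead assay after 16 h compound exposure of THP-1 cells; compounds (final up to 57.5 uM) added 1 h before LPS (250 ng/mL) and ATP (1.25 mM) stimulation; lower signal means less secretion.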
SW480 rereplic: inducers of DNA re-replication in SW480 colon cancer cells; SW480 DNA re-replication, Hoechst DNA content imaging, 48 h; Potency, µM (series often up to 46.1 µM), for inactives: at the highest dose re-replication activation, actives largely listed as activators; 340,000 tested, 1.8% active; AID 624297; further: potency means the concentration at half of the fitted maximal effect; % of control where 0% means no effect; nearly all actives have a fitted effect of over 55% in size
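SW480 cells exposed to compounds for 48 hr at 37 C, 5% CO2, then Hoechst-stained 40 min. Nuclear DNA content imaged by fluorescence scanning (405 nm excitation, 500-530 nm emission); re-replication scored as increased high-intensity nuclei.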
KB-3-1 tox: kills parental KB-3-1 adenocarcinoma cells | KB-3-1 viability, CellTiter-Glo ATP luminescence, 72 h | Potency, µM (titrated, usually from 46.1 µM), most hits filed as cytotoxic | 400,000 tested, 1.4% active; further: potency means the concentration at half of the fitted maximal effect; on the % scale 0 is the no-effect control and ±100 the full control effect; nearly all actives have a fitted effect of over 60% in size
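Viability of parental KB-3-1 cells, measured by CellTiter-Glo luminescence, followed a 72 h incubation at 37 °C with pinned compounds in phenol-red-free DMEM containing 10% FBS.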
An asterisk follows results filed as active. The list is not random: actives were taken first. Their share in the collection is about 9.9%. Unless noted, the call rests on the fitted dose curve; in most records, active means well fitted curve in the direction sought with a large enough effect; inconclusive means small, poorly fitted or top-dose-only effect, or another doubt; inactive means no such curve, though single readings can be large; an effect the other way counts as inactive or inconclusive.

Results for Cc1cc(C)cc(N(CC(=O)N2CCOCC2)S(=O)(=O)c2ccccc2)c1 ?
MCF10A rerep: -12%; KB-V1 MDR tox: inconclusive; IL-1B inflam inh: 33; SW480 rereplic: -4%; KB-3-1 tox: inactive

Results for Cc1ccnc(NC(=O)c2c(-c3ccccc3Cl)noc2C)c1 ?
MCF10A rerep: 4%; KB-V1 MDR tox: inconclusive; IL-1B inflam inh: 21; SW480 rereplic: -4%; KB-3-1 tox: inactive

Results for COCCCn1c(O)c(/C=C2\N=C(C#N)C(=Nc3ccc(C)cc3)O2)sc1=S ?
MCF10A rerep: 9%; KB-V1 MDR tox: inconclusive; IL-1B inflam inh: -82*; SW480 rereplic: inconclusive; KB-3-1 tox: inconclusive

How did COC(=O)CSC1=C(C#N)C(c2ccc(C)o2)CC(=O)N1 (centres undefined) do in these assays?
MCF10A rerep: inconclusive; KB-V1 MDR tox: inconclusive; IL-1B inflam inh: 5; SW480 rereplic: 5.8µM*; KB-3-1 tox: 18µM*

What do the screens show for `CC(=O)Nc1ccc(NC(=O)C2CCN(S(C)(=O)=O)CC2)cc1`?
KB-V1 MDR tox: inactive; IL-1B inflam inh: 24; KB-3-1 tox: inactive

What do the screens show for `CCO[C@@H]1OC(C(=O)NCc2ccccc2)=C[C@H](c2ccc(C(F)(F)F)cc2)[C@H]1CCCO`?
MCF10A rerep: 2.9µM*; KB-V1 MDR tox: inactive; IL-1B inflam inh: -57*; SW480 rereplic: inconclusive; KB-3-1 tox: inactive

What do the screens show for `CCNC(=O)CN(C1CCCCC1)S(=O)(=O)c1ccc(F)cc1`?
MCF10A rerep: 3%; KB-V1 MDR tox: 13µM*; IL-1B inflam inh: -8; SW480 rereplic: 1%; KB-3-1 tox: inactive

What do the screens show for `COc1ccc(CC(N)c2csc(NC(=O)c3cccs3)n2)cc1` (centres undefined)?
KB-V1 MDR tox: inconclusive; IL-1B inflam inh: -19; KB-3-1 tox: inactive

Results for O=C(NC1CCCCC1)C(c1cccs1)N(C(=O)C(F)(F)F)c1ccccc1 (centres undefined) ?
MCF10A rerep: 15µM*; KB-V1 MDR tox: inactive; IL-1B inflam inh: 16; SW480 rereplic: inconclusive; KB-3-1 tox: inactive

What do the screens show for `CCn1c(CCNC(=O)c2ccc(OC)cc2)nnc1SCc1ccc(Cl)c(Cl)c1`?
MCF10A rerep: 23%; KB-V1 MDR tox: 4.6µM*; IL-1B inflam inh: -27; SW480 rereplic: -134%; KB-3-1 tox: inconclusive

How did COc1ccc(C2=NN(C(=O)c3cccs3)C(O)(C(F)(F)F)C2)cc1 (centres undefined) do in these assays?
MCF10A rerep: 8%; KB-V1 MDR tox: inactive; IL-1B inflam inh: -52*; SW480 rereplic: -5%; KB-3-1 tox: inconclusive

What do the screens show for `O=C(NC1CCCCC1)C(c1cccc2ccccc12)n1c(=O)c(-c2ccco2)nc2ccccc21` (centres undefined)?
KB-V1 MDR tox: inactive; IL-1B inflam inh: -4; KB-3-1 tox: inactive

Results for NC(=O)/C(=N\OC(=O)c1ccco1)c1nc(-c2ccc(Br)cc2)cs1 ?
MCF10A rerep: 12%; KB-V1 MDR tox: 9.2µM*; IL-1B inflam inh: inconclusive; SW480 rereplic: 16%; KB-3-1 tox: inconclusive

How did COC(=O)CCCn1c(-c2ccc(C)cc2)c(C)n2c3c(=O)n(C)c(=O)n(C)c3nc12 do in these assays?
KB-V1 MDR tox: inconclusive; KB-3-1 tox: inactive

What do the screens show for `Oc1c(C(Nc2cccc(C(F)(F)F)c2)c2ccncc2)ccc2cccnc12` (centres undefined)?
MCF10A rerep: inconclusive; KB-V1 MDR tox: inconclusive; IL-1B inflam inh: 60; SW480 rereplic: 12µM*; KB-3-1 tox: inactive

Results for COc1cccc(CN2CCN(C(=O)c3cccc4ccccc34)CC2)c1OC ?
MCF10A rerep: 1%; KB-V1 MDR tox: inactive; IL-1B inflam inh: -77*; SW480 rereplic: 1%; KB-3-1 tox: inactive

Results for CCCNc1nc(Nc2ccc(C)cc2)nc(N2CCCC2)n1 ?
MCF10A rerep: inconclusive; KB-V1 MDR tox: 4.1µM*; IL-1B inflam inh: -23; SW480 rereplic: 7%; KB-3-1 tox: inconclusive

What do the screens show for `CC1CCC2C(=O)N(c3ccc(C(=O)Oc4cccc5cccnc45)cc3)C(=O)C2C1` (centres undefined)?
MCF10A rerep: inconclusive; KB-V1 MDR tox: inactive; IL-1B inflam inh: -86*; SW480 rereplic: 17%; KB-3-1 tox: inactive

What do the screens show for `CC(C)C[C@@H](CN1CCCC1CN1C(=S)NC[C@@H]1Cc1ccccc1)N1C[C@H](Cc2ccc(O)cc2)N(CC2CCCCC2)C1=S` (some centres undefined)?
KB-V1 MDR tox: inconclusive; IL-1B inflam inh: -21; KB-3-1 tox: inactive

How did Cc1cccc(C)c1NC(=O)CNC(=O)CCC(=O)c1cccs1 do in these assays?
MCF10A rerep: -4%; KB-V1 MDR tox: inactive; IL-1B inflam inh: 10; SW480 rereplic: -2%; KB-3-1 tox: inactive

What do the screens show for `C(=C\c1ccco1)/c1ccc2ccccc2n1`?
MCF10A rerep: 18µM*; KB-V1 MDR tox: inactive; IL-1B inflam inh: -22; SW480 rereplic: -24%; KB-3-1 tox: inactive

How did COC(=O)c1ccc(C(=O)Nc2ccc3nc(-c4ccncc4)[nH]c3c2)cc1 do in these assays?
MCF10A rerep: 8%; KB-V1 MDR tox: inactive; IL-1B inflam inh: -24; SW480 rereplic: -3%; KB-3-1 tox: inactive

What do the screens show for `Cn1ccc2c(N3CCCCCCC3)cc3c(c21)C1CCC3O1` (centres undefined)?
KB-V1 MDR tox: inactive; IL-1B inflam inh: -8; KB-3-1 tox: inconclusive

How did Cc1cccc(NC(=O)c2cccc(N3C(=O)C4C5CCC(C5)C4C3=O)c2)c1C (centres undefined) do in these assays?
MCF10A rerep: 2%; KB-V1 MDR tox: 8.2µM*; IL-1B inflam inh: 5; SW480 rereplic: 4%; KB-3-1 tox: inactive

What do the screens show for `O=S(=O)(Nc1cccnc1)c1ccc(F)cc1`?
MCF10A rerep: 2%; KB-V1 MDR tox: inactive; IL-1B inflam inh: 10; SW480 rereplic: 0%; KB-3-1 tox: inactive

Results for COc1ccc(/C=N/NC(=O)c2c(Br)cnn2C)c2ccccc12 ?
MCF10A rerep: inconclusive; KB-V1 MDR tox: inactive; IL-1B inflam inh: 14; SW480 rereplic: 0%; KB-3-1 tox: inactive

Results for Cn1nc(SCc2ccccc2)c(=O)n(C(c2ccccc2)c2ccccc2)c1=O ?
MCF10A rerep: 1%; KB-V1 MDR tox: 21µM*; IL-1B inflam inh: -17; SW480 rereplic: 1%; KB-3-1 tox: inconclusive

Results for C=C(C)c1nc(Oc2ccccc2)nc(Oc2ccccc2)n1 ?
MCF10A rerep: 4.1µM*; KB-V1 MDR tox: inactive; IL-1B inflam inh: -100*; SW480 rereplic: inconclusive; KB-3-1 tox: inconclusive

How did C[C@H]1CN([C@@H](C)CO)S(=O)(=O)c2ccc(C#CC3CC3)cc2O[C@H]1CN(C)C(=O)c1cccnc1 do in these assays?
KB-V1 MDR tox: inactive; IL-1B inflam inh: -1; KB-3-1 tox: inactive

Results for CCN(CC)c1nc(Nc2ccccc2)nc(Oc2ccc(=O)[nH]n2)n1 ?
MCF10A rerep: 18%; KB-V1 MDR tox: inactive; IL-1B inflam inh: 7; SW480 rereplic: -4%; KB-3-1 tox: inactive

Results for COc1cccc(C(=O)COC(=O)CCC(=O)c2ccccc2)c1 ?
MCF10A rerep: -2%; KB-V1 MDR tox: inactive; IL-1B inflam inh: 11; SW480 rereplic: 1%; KB-3-1 tox: inactive

Compound activity (PubChem)
